Assay results taken from the supplement of paper PMC9694430.
Several values for one entry are separate records, joined by “and”; a condition that tells them apart may be missing. Equal values may be shown once.

Key:
Assay in all cases: thermal shift delta Tm vs DMSO control; higher = stronger stabilization (binding)
Conditions in all cases: 12.5 µM; protein concentration 2 µM
[1] = tested on: LOC_OS01G01410-cb001
Method in brief: (§1)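 Heating from 25°C to 95°C at 0.05°C/s, fluorescence was recorded for 19.5 μl wells of 2 μM E. coli-expressed, purified rice kinase domain in 100 mM potassium phosphate pH 7.5, 150 mM NaCl, 10% glycerol and 5 × SYPRO Orange with compound in DMSO. Boltzmann fits gave melting temperatures for this differential scanning fluorimetry assay. The shift reported is the mean of three replicates against the DMSO-only protein.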

[2] = tested on: LOC_OS01G02750-cb003
Method in brief: as §1

[3] = tested on: LOC_OS01G10900-cb004
Method in brief: as §1

[4] = tested on: LOC_OS01G13800-cb001
Method in brief: as §1

[5] = tested on: LOC_OS01G14860-cb001
Method in brief: as §1

[6] = tested on: LOC_OS01G21960-cb002
Method in brief: as §1

[7] = tested on: LOC_OS01G39600-cb002
Method in brief: as §1

[8] = tested on: LOC_OS01G48390-cb002
Method in brief: as §1

[9] = tested on: LOC_OS01G51400-cb002
Method in brief: as §1

[10] = tested on: T1, LOC_OS01G52050-cb004
T1 sequence (whole entry): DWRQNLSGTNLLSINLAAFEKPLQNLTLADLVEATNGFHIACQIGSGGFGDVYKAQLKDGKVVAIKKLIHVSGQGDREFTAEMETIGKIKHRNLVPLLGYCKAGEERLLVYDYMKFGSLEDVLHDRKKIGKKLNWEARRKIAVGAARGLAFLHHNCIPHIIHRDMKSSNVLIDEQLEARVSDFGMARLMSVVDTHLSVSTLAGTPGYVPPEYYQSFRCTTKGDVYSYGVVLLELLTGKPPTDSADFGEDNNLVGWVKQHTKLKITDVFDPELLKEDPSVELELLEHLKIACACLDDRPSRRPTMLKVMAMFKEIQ
Method in brief: as §1
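Also: purified Escherichia coli-expressed rice kinase domain construct.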

SMILES | thermal shift delta Tm [1] | thermal shift delta Tm [2] | thermal shift delta Tm [3] | thermal shift delta Tm [4] | thermal shift delta Tm [5] | thermal shift delta Tm [6] | thermal shift delta Tm [7] | thermal shift delta Tm [8] | thermal shift delta Tm [9] | thermal shift delta Tm [10]
CCN(CC)CCCCNc1ncc2cc(-c3cc(OC)cc(OC)c3)c(NC(=O)NC(C)(C)C)nc2n1 | 0.27 °C | 1.32 °C | 0.9 °C | 0.29 °C | 0.28 °C | 0.43 °C | -0.12 °C | 1.3 °C | 0.23 °C | 0.11 °C
N#Cc1ccc2ncnc(NCCc3ccccc3)c2c1 [Senexin A] | 1.49 °C | 1.5 °C | 0.41 °C | 0.25 °C | 0.78 °C | 0.95 °C | 0.66 °C | 0.42 °C | 0.41 °C | 2.96 °C
CNC(=O)CN1CCC(Oc2cc3c(Nc4cccc(Cl)c4F)ncnc3cc2OC)CC1 [Sapitinib (AZD8931)] | 0.6 °C | 0.72 °C | 0.42 °C | -0.22 °C | 0.2 °C | 0.31 °C | 0.43 °C | 0.44 °C | -0.05 °C | 0.01 °C
C=CC(=O)Nc1cccc(Nc2nc(Nc3ccc(NC4CN(CCF)C4)cc3OC)ncc2C(F)(F)F)c1 | 0.5 °C | -0.47 °C | 0.12 °C | -0.76 °C | 0.1 °C | 0.07 °C | 1.11 °C | 2.29 °C | 0.35 °C | 0.31 °C
Cc1nc(Nc2n[nH]c3c2CN(C(=O)N[C@H](CN(C)C)c2ccccc2)C3(C)C)c2sccc2n1 | 0.37 °C | 2.46 °C | 0.23 °C | -0.4 °C | 4.22 °C | 2.47 °C | 0.6 °C | 0.23 °C | 0.28 °C | 0.94 °C
Cc1cc(Nc2cc(N3CCN(C)CC3)nc(/C=C/c3ccccc3)n2)n[nH]1 | 2.2 °C | 1.8 °C | 1.93 °C | -0.23 °C | 2.99 °C | 2.75 °C | 2.83 °C | 2.45 °C | 0.24 °C | 3.7 °C
COCCOc1cnc2ccn([C@H](C)c3nnc4c(F)cc(-c5cnn(C)c5)cn34)c(=O)c2c1 | 0.44 °C | 0.28 °C | 0.34 °C | -0.27 °C | 0.15 °C | 0.42 °C | -0.26 °C | 0.28 °C | 0.32 °C | 0.4 °C
C=C(C)[C@@H]1CC[C@]2(C)CC[C@]3(C)[C@H](CC[C@@H]4[C@@]5(C)CC[C@H](O)C(C)(C)[C@@H]5CC[C@]43C)[C@@H]12 [Lupeol] | 0.2 °C | 0.62 °C | 0.32 °C | 0.74 °C | 0.11 °C | 0.67 °C | 0.07 °C | -0.09 °C | -0.11 °C | 0.44 °C
CC(C)(O)CNc1ncc(-c2ccnc(Nc3ccncc3)n2)c(CC2CC2)n1 [VPS34 inhibitor 1 (Compound 19, PIK-III analogue)] | 0.51 °C | 1.04 °C | 5.05 °C | 0.63 °C | 2.25 °C | 0.87 °C | 0.48 °C | 1.46 °C | 0.29 °C | 4.06 °C
CNC(=O)c1cc(Oc2ccc3nc(N[C@@H]4CCCC[C@H]4O)sc3c2)ccn1 | 0.03 °C | 2.05 °C | 1.18 °C | 0.41 °C | -0.2 °C | 0.67 °C | -0.55 °C | 0.91 °C | 0.42 °C | 0.41 °C
Cc1[nH]nc2ccc(-c3cncc(OC[C@@H](N)Cc4ccccc4)c3)cc12 | 0.54 °C | 2.26 °C | 0.37 °C | 0.21 °C | 4.96 °C | 3.58 °C | -0.73 °C | 1.02 °C | 0.06 °C | 2.3 °C
O=C(NOCCO)c1ccc2cncn2c1Nc1ccc(I)cc1F | 1.18 °C | 5.7 °C | 1.31 °C | 1.55 °C | 3.41 °C | 0.59 °C | -0.21 °C | 1.12 °C | 0.54 °C | 0.41 °C
CN(c1ncccc1CNc1nc(Nc2ccc3c(c2)CC(=O)N3)ncc1C(F)(F)F)S(C)(=O)=O | 1.79 °C and 2.31 °C | 3.54 °C and 4.36 °C | 1.71 °C and 2.09 °C | -0.44 °C and -0.69 °C | 4.96 °C and 3.99 °C | 2.13 °C and 2.41 °C | 8.29 °C and 12.3 °C | 2.62 °C and 2.82 °C | 1.29 °C and 1.71 °C | 5.25 °C and 6.24 °C
C=CC(=O)Nc1ccc(CN2C(=O)N(c3cc(OC)cc(OC)c3)Cc3cnc(Nc4ccc(N5CCN(C)CC5)cc4)nc32)cc1 | 1.43 °C | 1.19 °C | 4.79 °C | 0.56 °C | 0.97 °C | 1.74 °C | -0.73 °C | 4.57 °C | 0.02 °C | 0.08 °C
COc1ncc(-c2cc(-c3ncc(CN4C[C@@H](C)O[C@@H](C)C4)o3)c3cn[nH]c3c2)cc1NS(C)(=O)=O | 0.55 °C | 3.05 °C | -0.41 °C | -0.09 °C | -0.11 °C | 0.43 °C | 0.15 °C | 0.01 °C | 0.34 °C | -0.19 °C
COCCOc1ccc2c(c1)ncn2-c1ccc2cccc(N3CCC(N)CC3)c2n1 | 0.39 °C | 7.25 °C | 1.08 °C | -0.56 °C | 1.89 °C | 3.75 °C | 2.09 °C | 0.21 °C | -0.08 °C | 10.9 °C
O=C1NC(=O)/C(=C/c2ccc3nccc(-c4ccncc4)c3c2)S1 | 1.21 °C | 0.63 °C | 0.95 °C | 0.37 °C | 0.98 °C | 0.96 °C | 1.76 °C | 0.2 °C | 0.08 °C | 0.79 °C
COc1cc(Nc2ncc3c(n2)-c2ccc(Cl)cc2C(c2c(F)cccc2OC)=NC3)ccc1C(=O)O [Alisertib (MLN8237)] | 0.87 °C | 0.27 °C | -0.01 °C | -0.04 °C | 0.35 °C | -0.3 °C | 3.62 °C | -0.18 °C | -0.33 °C | 0.48 °C
O=c1c(O)c(-c2cc(O)c(O)c(O)c2)oc2cc(O)cc(O)c12 [Myricetin] | 2.93 °C | 26.2 °C | 1.94 °C | 1.96 °C | 5.72 °C | 5.56 °C | 4.45 °C | 2.72 °C | 2.08 °C | 5.01 °C
